For test [1], the target named is Progesterone receptor (Homo sapiens) (UniProt P06401). Nature of the test: qHTS assay to identify small molecule agonists of the progesterone receptor (PR) signaling pathway (AID 1346784; calls by dose curve; also: nearly all actives have a fitted effect of over 30% in size). The gist of the method: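 PR-UAS-bla HEK 293T cells (beta-lactamase reporter under UAS) in 2% charcoal-stripped FBS, dosed with 23 nL compound after 6 hr, incubated 16hr at 37C. LiveBLAzer B/G FRET substrate added, fluorescence read after 2 hours.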
Sequence of Progesterone receptor (Homo sapiens) (P06401 whole entry, looked up): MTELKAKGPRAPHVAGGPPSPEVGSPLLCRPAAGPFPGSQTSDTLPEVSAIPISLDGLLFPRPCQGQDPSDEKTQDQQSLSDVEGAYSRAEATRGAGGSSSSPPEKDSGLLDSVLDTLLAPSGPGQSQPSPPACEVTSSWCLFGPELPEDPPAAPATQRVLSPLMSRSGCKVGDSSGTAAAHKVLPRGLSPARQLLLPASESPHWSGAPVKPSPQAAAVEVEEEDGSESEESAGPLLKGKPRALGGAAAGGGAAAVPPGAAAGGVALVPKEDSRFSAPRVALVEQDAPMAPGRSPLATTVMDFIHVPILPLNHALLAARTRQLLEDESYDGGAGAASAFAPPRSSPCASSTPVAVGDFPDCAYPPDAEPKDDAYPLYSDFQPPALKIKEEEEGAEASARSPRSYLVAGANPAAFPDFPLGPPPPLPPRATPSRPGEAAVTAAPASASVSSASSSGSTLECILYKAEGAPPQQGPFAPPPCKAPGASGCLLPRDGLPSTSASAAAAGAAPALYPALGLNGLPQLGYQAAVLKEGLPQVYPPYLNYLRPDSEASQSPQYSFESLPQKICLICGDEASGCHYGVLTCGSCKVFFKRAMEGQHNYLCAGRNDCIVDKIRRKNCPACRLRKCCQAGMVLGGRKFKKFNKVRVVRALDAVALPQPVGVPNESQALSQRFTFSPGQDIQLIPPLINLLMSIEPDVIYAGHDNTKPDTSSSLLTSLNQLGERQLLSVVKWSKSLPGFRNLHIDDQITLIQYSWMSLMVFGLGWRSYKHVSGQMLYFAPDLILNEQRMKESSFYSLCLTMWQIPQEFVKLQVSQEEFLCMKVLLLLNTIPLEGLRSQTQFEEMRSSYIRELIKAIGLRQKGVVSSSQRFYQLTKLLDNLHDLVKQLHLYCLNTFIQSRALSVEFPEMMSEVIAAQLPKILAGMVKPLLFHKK

A short description of test [2]: qHTS assay to identify small molecule agonists of the progesterone receptor (PR) signaling pathway - cell viability counter screen (AID 1346799; calls by dose curve; also: nearly all actives have a fitted effect of over 45% in size). A digest of the protocol: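 Counter screen in the PR-UAS-bla HEK293T wells (2% charcoal-stripped FBS, 16 h compound exposure at 37 C) after the bla read. CellTiter-Glo added, 30 min at room temperature, luminescence read as cell viability.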
A general note: qHTS replaces the single test concentration by a dilution series.

A short description of test [3]: qHTS assay to identify small molecule antagonists of the TGF-beta/Smad signaling pathway - cell viability counter screen (AID 1346824). Also: nearly all actives have a fitted effect of over 50% in size. A digest of the protocol:
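Cytotoxicity counter-screen run in the same wells as the beta-lactamase Smad reporter read: CellTiter-Glo luminescence after 30 min at room temperature. HEK 293T SBE-bla cells had 5 hr compound exposure at 37 C with TGF-beta1 (0.25 ng/mL stock).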

Test [4] in a line: qHTS assay to identify small molecule agonists of the TGF-beta/Smad signaling pathway - cell viability counter screen (AID 1346829). Also: top concentration of the series differs between compounds; nearly all actives have a fitted effect of over 45% in size. The gist of the method: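 CellTiter-Glo luminescence readout; SBE-bla HEK 293T cells, overnight plating, compound 5 hr at 37 C/5% CO2, then bla substrate 2 hr RT, then CellTiter-Glo 30 min RT.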
Test [5] in a line: qHTS assay to identify small molecule agonists of the TGF-beta/Smad signaling pathway (AID 1346859; active = well fitted activation curve with a large enough effect in the signal ratio in the repeat runs, not every such curve was filed as active; the % refers to the signal ratio; also: series mostly up to about 77 µM). The gist of the method: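 SBE-bla HEK293T cells plated overnight, then compound exposure for 5 h at 37 C. Beta-lactamase reporter read with LiveBLAzer B/G FRET substrate after 2 h at room temperature, fluorescence at 405 nm excitation, 460/530 nm emission.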
Test [6] is described as follows: Human pregnane X receptor (PXR) small molecule agonists, qHTS cell viability counter screen (AID 1346977). Also: nearly all actives have a fitted effect of over 50% in size. A digest of the protocol: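 PXR-Luc HepG2 cells (2,000/well, 5% charcoal-stripped FBS) preincubated 5 hr, then exposed to compounds 24 hr at 37 C. Viability read in the same wells by CellTiter-Fluor fluorescence, reagent added at 23 hr, 1 hr incubation.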
A short description of test [7]: Caspase-3/7 induction in HepG2 cells by small molecules, qHTS assay (AID 1346978). Also: nearly all actives have a fitted effect of over 15% in size. The gist of the method: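 Caspase-3/7 induction was measured by Caspase-Glo 3/7 luminescence (30 min, room temperature) after a 17 hr compound exposure of wild-type HepG2 cells seeded at 2,000 per well and pre-incubated 5 hr.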
Test [8] in a line: Caspase-3/7 induction in CHO-K1 cells by small molecules, qHTS cell viability counter screen (AID 1346979). Also: nearly all actives have a fitted effect of over 35% in size. Also: potency is read from the fitted curve at half-maximal effect. A digest of the protocol: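 Wild-type CHO-K1 cells (1,500/well) treated with compound after 5 h plating; after 16 h at 37C, viability read as CellTiter-Fluor fluorescence following 1 h reagent incubation, in the same wells as the caspase read.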
A short description of test [9]: Caspase-3/7 induction in CHO-K1 cells by small molecules, qHTS assay (AID 1346980). Also: nearly all actives have a fitted effect of over 15% in size. The gist of the method:
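Luminescent Caspase-Glo 3/7 read (30min, room temperature) quantified apoptosis induction. Cells were wild-type CHO-K1, treated with compound for 17hr at 37 C and 5% CO2.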

Test [10] in a line: Caspase-3/7 induction in HepG2 cells by small molecules, qHTS cell viability counter screen (AID 1346981). Also: series mostly up to about 92 µM; nearly all actives have a fitted effect of over 30% in size. A digest of the protocol: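 Multiplexed with the caspase-3/7 assay: HepG2 cells, 16 hr compound treatment, CellTiter-Fluor viability detection by fluorescence.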
Test [11] concerns the target Nuclear receptor subfamily 1 group I member 2 (Rattus norvegicus) (UniProt Q9R1A7). Kind of test: Rat pregnane X receptor (rPXR) activation by small molecules, qHTS assay (AID 1346983). Also: nearly all actives have a fitted effect of over 20% in size. The note with it: rPXR luciferase reporter cells, One-Glo luminescence, 24 h; stronger effect = higher value. A digest of the protocol: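 Luminescent readout (One-Glo luciferase, 30 min room temperature) followed 24 hr compound treatment at 37 C of rPXR cells plated 2,000 per well and preincubated 5hr; qHTS format with compounds delivered in DMSO.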

Test [12] deals with Cytochrome P450 2D6 (Homo sapiens) (UniProt P10635). Kind of test: Cytochrome P450 Family 2 Subfamily D Member 6 (CYP2D6) small molecule antagonists: luciferase reporter qHTS assay (AID 1671196). Also: nearly all actives have a fitted effect of over 50% in size. Also: potency is read from the fitted curve at half-maximal effect. The gist of the method:
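Luminescence (RLU), read 20 min after detection reagent, indicated CYP2D6 conversion of proluciferin to luciferin during a 1 h NADPH-dependent reaction at room temperature.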
In general terms: A reporter such as luciferase makes a cellular process visible.

Test [13] has as its target Cytochrome P450 2C19 (Homo sapiens) (UniProt P33261). Nature of the test: Cytochrome P450 Family 2 Subfamily C Member 19 (CYP2C19) small molecule antagonists: luciferase reporter qHTS assay (AID 1671197). Also: nearly all actives have a fitted effect of over 65% in size. Also: potency is read from the fitted curve at half-maximal effect. A digest of the protocol: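 Enzyme-substrate mix with proluciferin substrate (P450-Glo CYP2C19 system) preincubated with compounds 10 min at room temperature; NADPH regeneration solution added, 37C for 1 h; detection reagent stops reaction, luminescence read after 20 min. Ketoconazole positive control.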

Test [14] has as its target Progesterone receptor (Homo sapiens) (UniProt P06401). Nature of the test: qHTS assay to identify small molecule antagonists of the progesterone receptor (PR) signaling pathway (AID 1346795; active = well fitted inhibition curve with a large enough effect in the signal ratio in the repeat runs, not every such curve was filed as active; the % refers to the signal ratio; also: potency is read from the fitted curve at half-maximal effect). The gist of the method: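 PR-UAS-bla HEK293T cells with beta-lactamase reporter under UAS control, in 2% charcoal-stripped FBS, treated with compounds plus 1 nM promegestone (R5020, final) for 16 hr at 37C. Read-out: FRET beta-lactamase substrate fluorescence after 2 hr at room temperature.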

For test [15], the target named is Nuclear receptor subfamily 1 group I member 2 (Homo sapiens) (UniProt O75469). Kind of test: Human pregnane X receptor (PXR) small molecule agonists, qHTS assay (AID 1346982). Also: nearly all actives have a fitted effect of over 35% in size. Also: potency is read from the fitted curve at half-maximal effect. The gist of the method: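 We seeded PXR-Luc HepG2 cells in assay medium containing 5% charcoal-stripped FBS, added compounds 5 hr later, incubated 24 hr, and read luminescence with ONE-Glo reagent.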
Sequence of Nuclear receptor subfamily 1 group I member 2 (Homo sapiens) (O75469 whole entry, looked up): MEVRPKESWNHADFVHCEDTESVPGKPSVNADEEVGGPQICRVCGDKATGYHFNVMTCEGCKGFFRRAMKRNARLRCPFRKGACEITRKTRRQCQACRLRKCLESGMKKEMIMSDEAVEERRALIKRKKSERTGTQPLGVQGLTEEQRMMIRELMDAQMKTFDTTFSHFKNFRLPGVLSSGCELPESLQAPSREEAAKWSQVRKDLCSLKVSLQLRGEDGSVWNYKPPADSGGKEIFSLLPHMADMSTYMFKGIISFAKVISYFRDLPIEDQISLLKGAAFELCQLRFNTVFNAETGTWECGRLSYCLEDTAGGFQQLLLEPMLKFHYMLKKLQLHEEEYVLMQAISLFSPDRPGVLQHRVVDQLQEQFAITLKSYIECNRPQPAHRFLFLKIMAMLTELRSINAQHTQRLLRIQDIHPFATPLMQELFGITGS

Test [16] has as its target Thyrotropin-releasing hormone receptor (Homo sapiens) (UniProt P34981). Nature of the test: qHTS assay to identify small molecule agonists of the thyrotropin-releasing hormone receptor (TRHR) signaling pathway (AID 1346891; calls by dose curve; also: series mostly up to about 58 µM). The gist of the method:
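HEK293 cells expressing TRHR plated 18 h at 37 C/5% CO2, calcium dye-loaded 2 h at 37 C, then compound added (agonist mode); kinetic calcium fluorescence read 3 min at 1 s intervals; 15 concentrations in triplicate.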

Test [17] addresses Nuclear receptor subfamily 1 group I member 2 (Homo sapiens) (UniProt O75469). Kind of test: CYP3A4 induction through human pregnane X receptor (PXR) by small molecules, qHTS assay (AID 1346984). Also: nearly all actives have a fitted effect of over 40% in size. Also: potency is read from the fitted curve at half-maximal effect. A digest of the protocol:
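qHTS, concentration-response format: HepG2 DPX-2 line, PXR/CYP3A4-luc. Exposure 24 h, 37C. Substrate Luciferin-IPA 3uM final, 3 h. Detection One-Glo, 30 min RT.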

Test [18] has the same target. Nature of the test: Human pregnane X receptor (PXR) activation by small molecules, qHTS assay (AID 1346985). Also: nearly all actives have a fitted effect of over 40% in size. Also: potency is read from the fitted curve at half-maximal effect. A digest of the protocol:
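DPX-2 cells (HepG2 co-transfected with a PXR response element and a CYP3A4-promoter luciferase construct) were seeded at 2,000 per well, rested 5 hr at 37C, then exposed to DMSO-dissolved compounds for 24 hr. Activation was read as luciferase luminescence.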

Test [19] in a line: qHTS assay to identify small molecule antagonists of the progesterone receptor (PR) signaling pathway - cell viability counter screen (AID 1346798). Also: series mostly up to about 92 µM; nearly all actives have a fitted effect of over 50% in size. The gist of the method:
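PR-UAS-bla HEK293T cells, 3,000/well in 2% charcoal-stripped FBS medium, dosed with compounds plus R5020 agonist and incubated 16 h at 37C. Viability then measured in the same wells by CellTiter-Glo luminescence after 30 min at RT.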

Here are results for 7 compounds from PubChem BioAssay (Tox21).

Several values for one entry are separate records, joined by “and”; a condition that tells them apart may be missing. Identical values can stand only once. Results filed as inconclusive are left out. More than one record can exist for a structure, and the calls need not agree. Activity calls are given as the source filed them. Unless noted, calls follow the shape of the dose curve; as a rule, active = well fitted curve in the direction sought with a large enough effect in the repeat runs; inconclusive = weak or mixed curves; inactive = no such curve, though single readings can be large; an effect the other way counts as inactive or inconclusive.
% is scaled to controls: 0 for no effect and ±100 for the full control effect.

Sequence of Cytochrome P450 2D6 (Homo sapiens) (P10635 whole entry, looked up): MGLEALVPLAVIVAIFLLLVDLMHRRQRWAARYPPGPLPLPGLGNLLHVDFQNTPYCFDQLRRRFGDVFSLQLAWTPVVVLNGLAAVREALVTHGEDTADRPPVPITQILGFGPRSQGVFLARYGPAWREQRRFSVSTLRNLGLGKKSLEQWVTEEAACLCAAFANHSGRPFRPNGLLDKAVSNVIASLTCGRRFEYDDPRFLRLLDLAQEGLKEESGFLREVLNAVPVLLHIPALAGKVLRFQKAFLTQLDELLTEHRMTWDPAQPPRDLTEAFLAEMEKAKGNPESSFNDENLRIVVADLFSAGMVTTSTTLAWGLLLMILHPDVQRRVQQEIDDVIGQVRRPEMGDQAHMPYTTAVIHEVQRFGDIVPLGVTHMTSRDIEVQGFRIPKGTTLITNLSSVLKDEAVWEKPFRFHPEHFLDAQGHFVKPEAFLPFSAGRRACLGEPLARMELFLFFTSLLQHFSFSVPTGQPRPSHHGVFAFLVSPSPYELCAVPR
Sequence of Nuclear receptor subfamily 1 group I member 2 (Rattus norvegicus) (Q9R1A7 whole entry, looked up): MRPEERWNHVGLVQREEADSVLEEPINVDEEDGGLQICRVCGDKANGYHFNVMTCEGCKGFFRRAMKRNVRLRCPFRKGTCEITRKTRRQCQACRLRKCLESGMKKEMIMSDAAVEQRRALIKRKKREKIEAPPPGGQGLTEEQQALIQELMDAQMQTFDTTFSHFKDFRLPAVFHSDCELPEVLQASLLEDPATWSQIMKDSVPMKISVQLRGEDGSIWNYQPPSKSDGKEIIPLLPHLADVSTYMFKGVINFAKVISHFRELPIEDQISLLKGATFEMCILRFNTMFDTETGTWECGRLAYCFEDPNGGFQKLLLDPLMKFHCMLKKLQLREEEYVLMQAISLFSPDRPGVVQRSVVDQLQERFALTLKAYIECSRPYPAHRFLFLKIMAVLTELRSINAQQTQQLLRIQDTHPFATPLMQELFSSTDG
Sequence of Cytochrome P450 2C19 (Homo sapiens) (P33261 whole entry, looked up): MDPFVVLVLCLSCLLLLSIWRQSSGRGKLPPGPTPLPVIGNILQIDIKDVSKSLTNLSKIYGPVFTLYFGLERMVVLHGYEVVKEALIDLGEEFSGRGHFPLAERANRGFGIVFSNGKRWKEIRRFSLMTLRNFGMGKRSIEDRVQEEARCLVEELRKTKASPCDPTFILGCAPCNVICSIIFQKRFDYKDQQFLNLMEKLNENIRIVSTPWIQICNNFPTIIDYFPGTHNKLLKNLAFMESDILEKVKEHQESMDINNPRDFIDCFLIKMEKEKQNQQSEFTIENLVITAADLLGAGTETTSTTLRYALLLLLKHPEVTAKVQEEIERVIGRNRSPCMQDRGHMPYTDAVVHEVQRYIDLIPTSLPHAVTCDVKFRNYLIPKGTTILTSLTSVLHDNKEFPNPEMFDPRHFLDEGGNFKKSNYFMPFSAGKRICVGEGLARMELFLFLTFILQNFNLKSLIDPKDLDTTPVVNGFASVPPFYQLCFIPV
Sequence of Thyrotropin-releasing hormone receptor (Homo sapiens) (P34981 whole entry, looked up): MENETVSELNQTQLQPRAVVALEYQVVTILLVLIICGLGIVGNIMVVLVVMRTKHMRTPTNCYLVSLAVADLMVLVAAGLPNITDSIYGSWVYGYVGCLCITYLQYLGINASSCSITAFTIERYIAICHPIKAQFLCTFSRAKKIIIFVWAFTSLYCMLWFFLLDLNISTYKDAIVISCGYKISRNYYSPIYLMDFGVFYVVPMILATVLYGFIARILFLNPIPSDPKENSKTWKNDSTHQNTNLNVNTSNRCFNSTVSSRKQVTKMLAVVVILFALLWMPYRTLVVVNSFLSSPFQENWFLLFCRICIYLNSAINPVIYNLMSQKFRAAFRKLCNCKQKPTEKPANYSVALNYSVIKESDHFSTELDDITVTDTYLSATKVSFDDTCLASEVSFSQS

With `CC[N+](C)(C)c1cccc(O)c1`, the Potency result in [1], in test [2], in test [3], in [6], in test [7] and in [8] was “inactive” throughout. In addition, the Potency result in test [10], in test [12] and in [13] was “inactive” in each case. In addition, the call in test [4], in test [5] and in test [9] was inactive. Further, the max activation in [11] was -3.46% (inactive).
For `C=CCCCCCCCCC=O`, the Potency entry in test [1], in test [14], in test [3], in test [6], in [7] and in test [8] was “inactive” in each case. In addition, the Potency entry in [10], in test [15] and in [12] was “inactive” throughout. Further, the compound was classed as inactive in test [4] and in test [5]. Also, the Potency in test [13] is 79.6 µM (active).
Consider `CC(C)(c1ccc(O)cc1)c1ccc(O)cc1`, for which the Potency in [14] was 15.2 µM (active); in test [8], 69.8 µM (active); in test [15] it was 24.1 µM (active) and 9.86 µM (active); in test [12] it was “inactive and 64.4 µM (active)”. The Potency entry in test [3], in [6], in test [7], in test [10] and in test [13] was “inactive” in each case. Further, the compound was classed as inactive in test [4], in test [5], in [16] and in [9].
For the compound `Cc1cccn2c(=O)c(-c3nnn[nH]3)cnc12`, the figures for the activation in [1], in test [5] and in [15] were 2.07% [at 19 µM] (inactive), -4.24% [at 15.8 µM] (inactive) and -6.8% [at 19 µM] (inactive), respectively. Also, the Potency entry in [14], in test [17], in test [18] and in test [13] was “inactive” each time. Further, the viability change, negative = cytotoxic in [3] was 3.02% [at 15.8 µM] (inactive). The activity change, negative = cytotoxicity in test [4] is 2.08% [at 15.8 µM] (inactive). In test [7], the caspase activation was -1.09% [at 19 µM] (inactive). For the same compound, the caspase-3/7 activation in [9] was -1.17% [at 19 µM] (inactive). In test [11], the max activation is -7.7% (inactive).
Turning to `Cn1c(N)c(N=O)c(=O)n(C)c1=O`, the Potency result in test [1], in [19], in [2], in test [3], in [6] and in test [7] was “inactive” throughout. Further, the Potency entry in [10] and in test [15] was “inactive” each time. Besides, the outcome in [4], in [5], in test [16] and in test [9] was inactive. In addition, in [13], the Potency was 58.2 µM (active).
Consider `O=C(CCCN1CCC(O)(c2cccc(C(F)(F)F)c2)CC1)c1ccc(F)cc1`, for which the Potency result in [1], in test [3], in [6], in test [7], in [10] and in test [15] was “inactive” each time. In addition, the Potency entry in test [13] was “inactive”. In addition, the call in test [4], in test [5], in test [16] and in test [9] was inactive. For the same compound, in test [11], the max activation is 1.11% (inactive). Besides, the Potency in test [17] was 4.47 µM (active); in test [18], 12.6 µM (active).
For `CC1(C)C(O)C(C)(C)C1O` (stereo not drawn), the Potency result in [19], in test [3], in [6], in test [7], in test [8] and in test [10] was “inactive” throughout. In addition, the Potency entry in test [15], in [12] and in test [13] was “inactive” in each case. Also, the compound was classed as inactive in test [4] and in [5].
